Common to all, as to assay: DAPPL (digital affinity profiling via proximity ligation, sequencing); 10 mM Tris-HCl pH 7.5, 50 mM NaCl, 1 mM DTT, 4% glycerol, room temperature, 30 min; GST-TFs on glutathione beads, 16-mer random dsDNA library, 0.1% formaldehyde crosslink after washing; high values mean tight binding
The target of test [1] is T1, FEV (Homo sapiens, UniProt Q99581 1-238).
T1 sequence: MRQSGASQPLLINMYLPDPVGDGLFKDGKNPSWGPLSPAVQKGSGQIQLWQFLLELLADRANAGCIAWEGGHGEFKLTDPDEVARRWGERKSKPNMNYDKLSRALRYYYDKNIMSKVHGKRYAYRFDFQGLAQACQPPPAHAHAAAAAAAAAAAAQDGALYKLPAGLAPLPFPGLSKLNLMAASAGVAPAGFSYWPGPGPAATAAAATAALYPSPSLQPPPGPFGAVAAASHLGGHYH
As to conditions: protein: recombinant; tags: N-terminal GST; dsDNA, one strand shown. An outline of the steps:
(§1)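 Human transcription factors were made in yeast as GST fusions, captured on glutathione beads and barcoded with DNA. With a tag-only sample included, the pool was incubated with 200 nmole of a random double-stranded 16-mer DNA library in Tris/NaCl/DTT/glycerol buffer at room temperature for 30 min, then crosslinked with 0.1% formaldehyde after washing, ligated by proximity, amplified and sequenced. For binding signal, each hexamer's read frequency for a factor is divided by its frequency for the tag-only sample.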

The target in test [2] is ETV5 (Homo sapiens, UniProt P41161 1-510). As to conditions: protein: recombinant; tags: N-terminal GST; dsDNA, one strand shown. An outline of the steps: as §1
Test [3] addresses HSF1 (Homo sapiens, UniProt Q00613 1-529). As to conditions: protein: recombinant; tags: N-terminal GST; chain copies: 3; dsDNA, one strand shown. In short, it runs like this:
as §1

Test [4] deals with T2, SPIC (Homo sapiens, UniProt Q8N5J4 1-248).
T2 sequence: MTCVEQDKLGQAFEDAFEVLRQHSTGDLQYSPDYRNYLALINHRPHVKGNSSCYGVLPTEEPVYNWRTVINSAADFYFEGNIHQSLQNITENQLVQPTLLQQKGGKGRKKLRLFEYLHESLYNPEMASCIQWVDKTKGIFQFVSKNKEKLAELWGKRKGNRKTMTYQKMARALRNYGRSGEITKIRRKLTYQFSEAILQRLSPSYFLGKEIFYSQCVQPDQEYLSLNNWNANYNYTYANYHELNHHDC
As to conditions: protein: recombinant; tags: N-terminal GST; dsDNA, one strand shown. In short, it runs like this:
as §1

In test [5] the target is ELF4 (Homo sapiens, UniProt Q99607 1-663). As to conditions: protein: recombinant; tags: N-terminal GST; dsDNA, one strand shown. In short, it runs like this: as §1
The target of test [6] is T3, ELK4 (Homo sapiens, UniProt P28324-2 1-405).
T3 sequence: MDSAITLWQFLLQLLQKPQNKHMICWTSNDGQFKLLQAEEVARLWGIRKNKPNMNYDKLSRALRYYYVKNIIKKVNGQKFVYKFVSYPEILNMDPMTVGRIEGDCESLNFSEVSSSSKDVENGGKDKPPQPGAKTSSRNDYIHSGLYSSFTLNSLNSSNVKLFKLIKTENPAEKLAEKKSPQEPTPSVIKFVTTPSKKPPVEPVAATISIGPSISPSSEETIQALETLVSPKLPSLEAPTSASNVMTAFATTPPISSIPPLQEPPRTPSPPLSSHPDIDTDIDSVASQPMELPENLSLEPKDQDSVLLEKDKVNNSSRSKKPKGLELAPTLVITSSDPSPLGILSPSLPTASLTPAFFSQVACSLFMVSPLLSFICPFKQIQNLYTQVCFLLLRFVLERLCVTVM
As to conditions: protein: recombinant; tags: N-terminal GST; dsDNA, one strand shown. An outline of the steps: as §1

Test [7] has as its target T4, ETV2 (Homo sapiens, UniProt O00321 1-342).
T4 sequence: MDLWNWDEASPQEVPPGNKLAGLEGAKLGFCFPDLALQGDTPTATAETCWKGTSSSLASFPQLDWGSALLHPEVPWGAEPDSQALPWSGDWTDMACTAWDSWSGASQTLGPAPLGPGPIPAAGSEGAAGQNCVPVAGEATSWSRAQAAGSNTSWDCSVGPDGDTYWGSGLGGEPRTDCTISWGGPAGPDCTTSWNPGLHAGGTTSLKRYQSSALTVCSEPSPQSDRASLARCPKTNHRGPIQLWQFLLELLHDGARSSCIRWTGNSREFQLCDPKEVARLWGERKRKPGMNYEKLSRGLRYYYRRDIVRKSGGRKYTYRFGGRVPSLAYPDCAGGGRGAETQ
As to conditions: protein: recombinant; tags: N-terminal GST; dsDNA, one strand shown. An outline of the steps: as §1

In test [8] the target is T5, ELF3 (Homo sapiens, UniProt P78545 1-371).
T5 sequence: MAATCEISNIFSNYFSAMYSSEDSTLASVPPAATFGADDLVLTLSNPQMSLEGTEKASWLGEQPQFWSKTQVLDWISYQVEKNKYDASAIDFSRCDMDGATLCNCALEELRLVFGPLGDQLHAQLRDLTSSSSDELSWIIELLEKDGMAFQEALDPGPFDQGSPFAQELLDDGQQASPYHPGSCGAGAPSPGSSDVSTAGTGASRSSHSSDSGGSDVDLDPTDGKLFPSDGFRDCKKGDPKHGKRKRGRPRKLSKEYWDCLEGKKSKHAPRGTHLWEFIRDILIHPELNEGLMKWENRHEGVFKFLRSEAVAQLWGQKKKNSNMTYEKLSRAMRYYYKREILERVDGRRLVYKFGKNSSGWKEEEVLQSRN
As to conditions: protein: recombinant; tags: N-terminal GST; dsDNA, one strand shown. In short, it runs like this: as §1

In test [9] the target is CRX (Homo sapiens, UniProt O43186 1-299). As to conditions: protein: recombinant; tags: N-terminal GST; dsDNA, one strand shown. In short, it runs like this:
as §1

In test [10] the target is ETV1 (Homo sapiens, UniProt P50549 1-477). As to conditions: protein: recombinant; tags: N-terminal GST; dsDNA, one strand shown. An outline of the steps: as §1
Test [11] concerns the target T6, ERF (Homo sapiens, UniProt P50548 1-548).
T6 sequence: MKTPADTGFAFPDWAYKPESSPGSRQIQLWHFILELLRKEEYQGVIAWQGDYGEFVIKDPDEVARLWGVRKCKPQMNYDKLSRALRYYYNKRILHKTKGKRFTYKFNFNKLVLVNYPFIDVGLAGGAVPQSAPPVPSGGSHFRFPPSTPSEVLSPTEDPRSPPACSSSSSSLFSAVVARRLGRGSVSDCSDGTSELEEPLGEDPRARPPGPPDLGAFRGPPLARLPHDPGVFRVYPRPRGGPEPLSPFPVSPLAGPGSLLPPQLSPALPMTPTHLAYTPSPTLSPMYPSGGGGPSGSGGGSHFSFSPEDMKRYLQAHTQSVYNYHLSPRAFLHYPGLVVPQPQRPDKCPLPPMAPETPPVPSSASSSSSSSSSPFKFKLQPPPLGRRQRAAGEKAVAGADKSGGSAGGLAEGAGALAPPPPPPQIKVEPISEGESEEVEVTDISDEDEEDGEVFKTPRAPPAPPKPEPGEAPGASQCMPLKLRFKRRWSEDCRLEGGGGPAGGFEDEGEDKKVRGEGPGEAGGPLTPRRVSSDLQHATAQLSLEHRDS
As to conditions: protein: recombinant; tags: N-terminal GST; dsDNA, one strand shown. An outline of the steps: as §1

Test [12] addresses T7, ETV3L (Homo sapiens, UniProt Q6ZN32 1-361).
T7 sequence: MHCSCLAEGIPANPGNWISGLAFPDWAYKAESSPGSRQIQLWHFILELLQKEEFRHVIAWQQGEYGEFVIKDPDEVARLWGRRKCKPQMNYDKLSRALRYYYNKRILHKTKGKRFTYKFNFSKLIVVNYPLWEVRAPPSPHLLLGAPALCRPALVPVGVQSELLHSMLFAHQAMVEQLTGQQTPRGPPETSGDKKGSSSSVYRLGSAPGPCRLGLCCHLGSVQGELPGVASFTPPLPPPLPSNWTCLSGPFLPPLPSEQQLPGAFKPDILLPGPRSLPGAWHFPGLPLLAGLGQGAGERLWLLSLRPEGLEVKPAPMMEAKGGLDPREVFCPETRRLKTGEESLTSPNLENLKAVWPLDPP
As to conditions: protein: recombinant; tags: N-terminal GST; dsDNA, one strand shown. In short, it runs like this: as §1

The target in test [13] is T8, ETS2 (Homo sapiens, UniProt P15036 1-469).
T8 sequence: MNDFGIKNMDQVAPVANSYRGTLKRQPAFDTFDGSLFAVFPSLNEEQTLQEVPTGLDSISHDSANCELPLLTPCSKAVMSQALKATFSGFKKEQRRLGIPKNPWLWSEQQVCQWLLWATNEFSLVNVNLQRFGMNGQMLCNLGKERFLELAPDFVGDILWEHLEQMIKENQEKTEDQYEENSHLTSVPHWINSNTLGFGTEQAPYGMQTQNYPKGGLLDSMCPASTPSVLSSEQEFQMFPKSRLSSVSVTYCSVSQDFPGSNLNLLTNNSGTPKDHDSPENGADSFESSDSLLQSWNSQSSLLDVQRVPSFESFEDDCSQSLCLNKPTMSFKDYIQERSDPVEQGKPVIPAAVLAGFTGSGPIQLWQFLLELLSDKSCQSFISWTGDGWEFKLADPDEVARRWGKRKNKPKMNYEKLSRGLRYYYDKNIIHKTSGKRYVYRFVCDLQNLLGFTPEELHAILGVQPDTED
As to conditions: protein: recombinant; tags: N-terminal GST; dsDNA, one strand shown. In short, it runs like this:
as §1

Test [14] has as its target T9, SPDEF (Homo sapiens, UniProt O95238 1-335).
T9 sequence: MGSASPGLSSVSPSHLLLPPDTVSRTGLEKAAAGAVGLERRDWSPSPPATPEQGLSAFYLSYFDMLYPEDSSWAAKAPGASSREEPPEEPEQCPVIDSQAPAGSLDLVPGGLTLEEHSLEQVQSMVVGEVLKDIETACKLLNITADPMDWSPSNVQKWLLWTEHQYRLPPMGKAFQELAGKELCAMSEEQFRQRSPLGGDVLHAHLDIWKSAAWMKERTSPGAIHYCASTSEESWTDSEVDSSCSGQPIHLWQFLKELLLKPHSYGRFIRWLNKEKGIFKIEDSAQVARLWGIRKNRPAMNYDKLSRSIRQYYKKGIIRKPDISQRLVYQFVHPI
As to conditions: protein: recombinant; tags: N-terminal GST; dsDNA, one strand shown. An outline of the steps:
as §1

In test [15] the target is T10, ETV7 (Homo sapiens, UniProt Q9Y603 1-341).
T10 sequence: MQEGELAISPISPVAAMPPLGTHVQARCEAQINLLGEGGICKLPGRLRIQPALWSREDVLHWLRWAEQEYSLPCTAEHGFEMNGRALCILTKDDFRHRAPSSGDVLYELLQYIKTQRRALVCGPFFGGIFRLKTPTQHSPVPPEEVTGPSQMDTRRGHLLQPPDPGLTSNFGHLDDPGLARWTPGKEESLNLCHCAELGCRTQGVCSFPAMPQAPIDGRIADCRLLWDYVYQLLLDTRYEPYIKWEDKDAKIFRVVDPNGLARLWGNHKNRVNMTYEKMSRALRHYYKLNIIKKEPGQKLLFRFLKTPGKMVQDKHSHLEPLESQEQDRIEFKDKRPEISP
As to conditions: protein: recombinant; tags: N-terminal GST; dsDNA, one strand shown. An outline of the steps:
as §1

In test [16] the target is T11, ELF5 (Homo sapiens, UniProt Q9UKW6-2 1-255).
T11 sequence: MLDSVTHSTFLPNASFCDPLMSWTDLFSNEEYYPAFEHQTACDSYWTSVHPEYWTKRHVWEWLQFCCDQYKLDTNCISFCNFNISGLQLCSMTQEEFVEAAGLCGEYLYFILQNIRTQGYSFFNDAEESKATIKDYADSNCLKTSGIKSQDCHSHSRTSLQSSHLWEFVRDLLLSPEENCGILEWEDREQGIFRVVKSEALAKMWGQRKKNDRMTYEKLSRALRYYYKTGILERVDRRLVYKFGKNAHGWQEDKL
As to conditions: protein: recombinant; tags: N-terminal GST; dsDNA, one strand shown. In short, it runs like this: as §1

Test [17] has as its target T12, ETV3 (Homo sapiens, UniProt P41162-2 1-143).
T12 sequence: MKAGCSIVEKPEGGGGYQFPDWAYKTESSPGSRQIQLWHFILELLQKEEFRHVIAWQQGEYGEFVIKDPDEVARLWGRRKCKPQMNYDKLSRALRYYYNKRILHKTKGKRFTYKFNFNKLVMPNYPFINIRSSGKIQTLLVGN
As to conditions: protein: recombinant; tags: N-terminal GST; dsDNA, one strand shown. In short, it runs like this:
as §1

Test [18] addresses ETV6 (Homo sapiens, UniProt P41212 1-452). As to conditions: protein: recombinant; tags: N-terminal GST; dsDNA, one strand shown. An outline of the steps: as §1

ETV5, sequence (P41161 whole entry): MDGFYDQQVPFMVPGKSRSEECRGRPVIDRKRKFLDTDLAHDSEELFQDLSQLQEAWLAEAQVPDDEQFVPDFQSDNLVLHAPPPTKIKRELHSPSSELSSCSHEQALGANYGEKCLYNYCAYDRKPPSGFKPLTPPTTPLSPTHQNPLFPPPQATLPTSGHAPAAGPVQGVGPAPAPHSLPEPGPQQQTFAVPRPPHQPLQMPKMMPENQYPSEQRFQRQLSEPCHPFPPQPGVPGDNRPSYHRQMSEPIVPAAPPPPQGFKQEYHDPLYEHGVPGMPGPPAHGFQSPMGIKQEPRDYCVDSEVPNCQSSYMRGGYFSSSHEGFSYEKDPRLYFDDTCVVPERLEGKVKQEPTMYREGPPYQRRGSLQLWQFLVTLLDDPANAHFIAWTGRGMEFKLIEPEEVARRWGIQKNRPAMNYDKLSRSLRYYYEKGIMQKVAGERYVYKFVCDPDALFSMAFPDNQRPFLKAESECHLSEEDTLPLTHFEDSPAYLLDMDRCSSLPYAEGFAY
HSF1, sequence (Q00613 whole entry): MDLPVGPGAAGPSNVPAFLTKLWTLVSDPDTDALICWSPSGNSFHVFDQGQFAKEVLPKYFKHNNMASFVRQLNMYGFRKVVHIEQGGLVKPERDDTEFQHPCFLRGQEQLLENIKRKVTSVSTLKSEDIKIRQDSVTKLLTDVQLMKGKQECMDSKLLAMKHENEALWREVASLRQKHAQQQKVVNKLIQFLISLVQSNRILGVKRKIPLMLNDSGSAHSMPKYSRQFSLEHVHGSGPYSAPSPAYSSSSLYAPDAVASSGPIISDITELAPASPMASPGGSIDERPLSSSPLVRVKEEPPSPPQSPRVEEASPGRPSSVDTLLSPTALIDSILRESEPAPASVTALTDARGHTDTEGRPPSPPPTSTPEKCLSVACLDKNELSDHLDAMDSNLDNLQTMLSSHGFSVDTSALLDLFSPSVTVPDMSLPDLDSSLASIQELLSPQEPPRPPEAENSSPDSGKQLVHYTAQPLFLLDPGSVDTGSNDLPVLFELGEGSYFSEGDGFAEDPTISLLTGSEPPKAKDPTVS
CRX, sequence (O43186 whole entry): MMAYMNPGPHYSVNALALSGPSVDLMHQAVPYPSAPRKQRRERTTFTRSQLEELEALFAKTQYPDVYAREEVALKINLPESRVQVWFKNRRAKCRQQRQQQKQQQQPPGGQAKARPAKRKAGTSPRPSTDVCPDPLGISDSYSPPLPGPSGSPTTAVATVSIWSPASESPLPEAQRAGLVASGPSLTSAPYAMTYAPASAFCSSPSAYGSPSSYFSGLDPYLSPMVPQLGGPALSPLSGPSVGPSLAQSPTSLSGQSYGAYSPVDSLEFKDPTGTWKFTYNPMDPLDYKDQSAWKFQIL
ETV6, sequence (P41212 whole entry): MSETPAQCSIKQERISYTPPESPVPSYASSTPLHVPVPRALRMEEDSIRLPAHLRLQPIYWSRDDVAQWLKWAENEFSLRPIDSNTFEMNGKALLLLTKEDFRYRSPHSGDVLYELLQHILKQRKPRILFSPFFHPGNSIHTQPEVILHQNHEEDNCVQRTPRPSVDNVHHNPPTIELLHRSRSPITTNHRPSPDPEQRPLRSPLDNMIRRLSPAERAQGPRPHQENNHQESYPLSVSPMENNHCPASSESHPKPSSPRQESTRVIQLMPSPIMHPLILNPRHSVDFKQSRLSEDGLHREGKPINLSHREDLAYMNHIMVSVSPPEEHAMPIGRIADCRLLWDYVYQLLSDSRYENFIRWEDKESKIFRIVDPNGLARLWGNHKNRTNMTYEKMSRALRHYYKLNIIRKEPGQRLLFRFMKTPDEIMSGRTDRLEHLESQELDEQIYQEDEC
ELF4, sequence (Q99607 whole entry): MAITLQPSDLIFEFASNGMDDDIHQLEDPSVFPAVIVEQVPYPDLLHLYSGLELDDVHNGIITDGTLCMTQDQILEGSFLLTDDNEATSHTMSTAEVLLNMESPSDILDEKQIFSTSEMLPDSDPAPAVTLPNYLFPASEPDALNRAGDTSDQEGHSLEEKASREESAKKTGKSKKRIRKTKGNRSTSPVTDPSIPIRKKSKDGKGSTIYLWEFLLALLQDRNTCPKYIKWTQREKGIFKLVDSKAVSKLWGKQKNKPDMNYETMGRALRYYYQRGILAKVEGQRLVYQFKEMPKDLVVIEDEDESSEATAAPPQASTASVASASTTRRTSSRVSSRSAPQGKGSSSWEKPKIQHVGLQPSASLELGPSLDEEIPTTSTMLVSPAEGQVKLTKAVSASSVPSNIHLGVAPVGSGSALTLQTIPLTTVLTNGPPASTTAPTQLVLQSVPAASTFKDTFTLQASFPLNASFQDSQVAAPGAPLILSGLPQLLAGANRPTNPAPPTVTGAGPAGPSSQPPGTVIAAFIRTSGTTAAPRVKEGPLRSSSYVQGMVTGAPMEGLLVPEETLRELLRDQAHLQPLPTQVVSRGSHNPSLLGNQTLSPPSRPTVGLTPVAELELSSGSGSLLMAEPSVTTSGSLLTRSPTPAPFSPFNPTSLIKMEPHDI
ETV1, sequence (P50549 whole entry): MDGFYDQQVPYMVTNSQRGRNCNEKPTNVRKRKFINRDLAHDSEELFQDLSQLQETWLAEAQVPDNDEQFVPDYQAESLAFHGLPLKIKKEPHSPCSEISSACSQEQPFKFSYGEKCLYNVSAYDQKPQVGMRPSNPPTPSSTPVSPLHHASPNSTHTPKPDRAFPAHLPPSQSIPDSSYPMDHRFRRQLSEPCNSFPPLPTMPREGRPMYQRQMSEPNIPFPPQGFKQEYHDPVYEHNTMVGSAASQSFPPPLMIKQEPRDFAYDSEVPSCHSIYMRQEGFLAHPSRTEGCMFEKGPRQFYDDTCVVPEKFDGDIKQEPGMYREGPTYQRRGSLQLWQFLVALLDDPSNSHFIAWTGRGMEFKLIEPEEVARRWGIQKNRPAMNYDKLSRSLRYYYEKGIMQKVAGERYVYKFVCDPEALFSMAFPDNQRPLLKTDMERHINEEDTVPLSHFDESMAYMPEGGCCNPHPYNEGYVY

As to ATAATA, the binding signal in test [1] was 1.17 fold enrichment (6-mer frequency, TF over GST control); in test [2], 1.18 fold enrichment (6-mer frequency, TF over GST control); in test [3] it was 1.67 fold enrichment (6-mer frequency, TF over GST control); in test [4], 1.21 fold enrichment (6-mer frequency, TF over GST control); in [5], 1.14 fold enrichment (6-mer frequency, TF over GST control); in test [6], 1.14 fold enrichment (6-mer frequency, TF over GST control). Also, the binding signal is 1.1 fold enrichment (6-mer frequency, TF over GST control) in [7]; 1.15 fold enrichment (6-mer frequency, TF over GST control) in [8]; 2.14 fold enrichment (6-mer frequency, TF over GST control) in [9]; 1.17 fold enrichment (6-mer frequency, TF over GST control) in test [10]; 1.32 fold enrichment (6-mer frequency, TF over GST control) in test [11]; 1.14 fold enrichment (6-mer frequency, TF over GST control) in test [12]. The binding signal is 1.2 fold enrichment (6-mer frequency, TF over GST control) in test [13]; 1.15 fold enrichment (6-mer frequency, TF over GST control) in [14]; 1.14 fold enrichment (6-mer frequency, TF over GST control) in test [15]; 1.17 fold enrichment (6-mer frequency, TF over GST control) in test [16]; 1.2 fold enrichment (6-mer frequency, TF over GST control) in [17]; 1.2 fold enrichment (6-mer frequency, TF over GST control) in test [18].

(Values after publication PMC7862700, “An all-to-all approach to the identification of sequence-specific readers for epigenetic DNA modifications on cytosine”.)
